GRP78 ERSR act: ER stress response induction in glioma | U87-MG GRP78 promoter luciferase reporter, 16 h | Potency, µM, inactives show at the highest dose activation, actives largely listed as activators | hit rate 0.02% among 420,000; active = well fitted activation curve with a large enough effect; inconclusive = small, poorly fitted or top-dose-only effect; inactive = no such curve, though single readings can be large or run the other way; note: potency is the fitted concentration of half-maximal effect; series mostly up to about 76 µM; % of control where 0% means no effect; nearly all actives have a fitted effect of over 35% in size
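Stably transfected U87-MG human glioma cells carrying a GRP78-based luminescent sensor were seeded at 1000 cells/well, pin-dosed with compounds and incubated 16 h. Luciferase reagent was then added, and end-point luminescence was read after 10 min at room temperature.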
D1 antag: blocks dopamine activation of the human D1 receptor | HEK293 TREx D1 cells, calcium flux, dopamine EC80; active compounds read low | activity change, negative = inhibition, % at 10 µM | hit rate 3.2% among 360,000; in the data active = activity change below about -30%; note: % is set by controls: 0 for no effect and ±100 for the full control effect
Target sequence (P21728 whole entry, looked up): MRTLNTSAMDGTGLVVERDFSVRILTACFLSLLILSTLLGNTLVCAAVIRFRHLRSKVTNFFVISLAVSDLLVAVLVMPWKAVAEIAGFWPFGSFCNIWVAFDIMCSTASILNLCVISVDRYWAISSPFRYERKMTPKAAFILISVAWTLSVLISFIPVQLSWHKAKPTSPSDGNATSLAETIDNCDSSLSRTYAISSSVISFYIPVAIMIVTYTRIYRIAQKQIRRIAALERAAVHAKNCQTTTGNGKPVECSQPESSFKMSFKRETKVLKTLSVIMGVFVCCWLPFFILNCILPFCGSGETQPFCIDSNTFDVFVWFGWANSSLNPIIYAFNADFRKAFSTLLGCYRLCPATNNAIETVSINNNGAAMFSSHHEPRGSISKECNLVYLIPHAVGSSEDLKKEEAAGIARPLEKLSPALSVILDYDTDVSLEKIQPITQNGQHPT
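Tetracycline-induced HEK293 Trex D1 cells, force-coupled to calcium, dye-loaded; compounds added and read 180 s, then EC80 dopamine added and calcium flux tracked kinetically another 180 s.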
TRHR PAM: TRH receptor (human) allosteric enhancement; TRHR cells, fluo-8 calcium fluorescence, EC20 TRH enhancement; enhancement, % at 2 µM; hit rate 0.66% among 360,000; AID 493056; in the data active = enhancement above about 30%; note: 0% is about no effect
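TRHR-expressing cells loaded with fluo-8 calcium dye were read kinetically (ex 480/em 530) during compound addition, then stimulated with an EC20 of TRH (10 nM final). Enhancement of the Gq-mediated intracellular calcium response was scored.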
TRHR agonist: TRH receptor (human) agonism; P34981; TRHR cells, calcium flux fluo-8, FDSS agonist mode; activation, % at 2 µM; hit rate 0.18% among 360,000; AID 493084; note: 0% is about no effect
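TRHR-expressing cells, plated overnight in medium with 10% serum, were loaded with fluo-8 calcium dye at room temperature. After a 10 s baseline, library compound was pin-added and calcium release was recorded kinetically (ex 480/em 530) as agonist response.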
D1 agonist: activates the human D1 dopamine receptor | hit rate 1% among 360,000 | activation, % at 2 µM | HEK293 T-REx D1 cells, calcium flux, agonist mode; note: 0% is about no effect
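Tetracycline-induced HEK293 TREx D1 cells, force-coupled to calcium signalling, were dye-loaded with a no-wash calcium kit. Compound was pin-added after a 10 s baseline. Fluorescence was read kinetically at 1 cycle/s for 180 s, with calcium rises flagged as agonism.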
D1 potentiator: enhances dopamine response at the human D1 receptor; hit rate 0.036% among 360,000; HEK293 TREx D1 cells, calcium flux, dopamine EC20 potentiation; potentiation, % at 10 µM; in the data active = potentiation above about 30%; note: 0% is about no effect
* hit, by the source's call; ? = inconclusive; . = no result shown; ! = not active in a repeat. This is a sample that favours compounds with a hit; in the whole collection about 4% have one here. Cut-off read from the data, not from the text of the source, unless noted: active = activation above about 30%; inactive = the rest.

SMILES	GRP78 ERSR act	D1 antag	TRHR PAM	TRHR agonist	D1 agonist	D1 potentiator
Cc1cccc(C)c1NC(=O)N1CCN(c2nc3ccccc3s2)CC1	-4.4%	-1.0	-4.1	-0.9	8.4	-5.4
Cc1ccc(C(=O)NC(=S)NNC(=O)c2ccccc2)cc1	1.3%	-41.8*	-3.2	30.6*	200.0*	-5.2
O=C(c1ccc2c(c1)OCCO2)C1CCN(S(=O)(=O)c2ccccc2F)CC1	-0.8%	.	.	.	.	.
Cc1cccc(C)c1NC(=O)C(NS(=O)(=O)c1cccs1)c1ccccc1 (configuration not stated)	-1.9%	9.1	2.8	-2.2	-2.6	1.4
NC(=O)CC(NC(=O)c1ccccc1)c1ccc(NCCOc2ccccc2)c([N+](=O)[O-])c1 (configuration not stated)	-0.7%	-34.6*	11.2	-0.3	2.6	-9.7
O=C(Nc1nnc(S(=O)(=O)N2CCCC2)s1)c1ccccc1Cl	0.2%	6.6	-1.9	-0.2	1.1	-0.6
CCN(CCCNC(=O)c1cc2c(=O)n(C)c3ccccc3c2s1)Cc1ccccc1	0.3%	-35.7*	0.1	0.3	-0.6	-2.3
O=c1c2ccccc2cnn1Cc1ccc(Br)cc1F	2.6%	-0.3	3.5	-0.4	-0.8	-5.5
COc1ccc(-n2ncc3c(NCc4ccco4)ncnc32)cc1	5.1%	14.4	-6.3	0.4	-0.2	-7.1
CC(C)c1nnc(NC(=O)c2nc(S(=O)(=O)Cc3ccccc3F)ncc2Cl)s1	-16.3%	-0.1	2.0	0.0	1.9	-1.1
CC/C(C)=N/Nc1ccc(S(=O)(=O)N2CCCC2)cc1[N+](=O)[O-]	-1.7%	-47.5*	-5.0	-0.2	2.0	-1.1
O=C(CCCN1C(=O)/C(=C/c2cccc(Br)c2)SC1=S)Nc1ccccn1	-5.9%	-12.9	-7.1	0.1	3.4	0.1
O=C(NCCSCc1ccco1)Nc1ccc(Cl)cc1	7.5%	-30.3*	-7.1	-0.1	6.0	-6.5
C=CCNc1nc(Nc2ccc([N+](=O)[O-])cc2)nc(OCC)n1	-3.0%	-54.6*	0.5	0.5	2.9	-9.2
Cc1ccc(S(=O)(=O)c2cc3cc(C(=O)Nc4ccc(C)cc4C)ccc3oc2=O)cc1	0.7%	4.4	30.7*	-0.1	1.6	-1.6
COc1ccc(C2CC(=O)C3=C(C2)Nc2ccccc2N(C(=O)CCC(=O)O)C3c2ccc(F)cc2)cc1OC (configuration not stated)	-1.2%	7.0	11.0	-0.7	6.0	0.7
COc1ccc(F)cc1C(=O)C1CCCN(Cc2c[nH]c3ccccc23)C1 (configuration not stated)	-2.0%	-43.1*	4.0	2.8	46.8*	-4.4
COc1ccc(N(Cc2ccccc2)S(=O)(=O)c2ccc(C)cc2)cc1	0.5%	-30.3*	-5.1	1.4	14.6	-7.2
COc1ccc(-c2csc(-c3c(N)c(C(=O)c4ccccc4)n4ccccc34)n2)cc1	-1.9%	-3.3	3.3	-2.2	0.2	-2.3
COCCn1c(=NC(=O)c2nc3ccccc3s2)sc2cc(S(C)(=O)=O)ccc21	-1.0%	-85.1*	1.1	0.3	0.2	-4.4
CCOc1cc(/C=C2/NC(=O)N(Cc3ccccc3F)C2=O)ccc1O	-4.0%	-7.3	-3.5	-0.6	-1.1	-8.0
CC(=O)N1c2ccc(S(=O)(=O)N3CCC(C(=O)NC4CCC(C)CC4)CC3)cc2CC1C (configuration not stated)	0.7%	-21.6	-3.3	-1.3	-0.2	-3.7
Cc1ccc(Cn2ccsc2=NC(=O)COC(=O)C(C)C)cc1	-2.9%	-48.2*	0.9	0.9	0.4	-0.8
O=C(NCc1ccccc1)c1nc(-c2ccc(Cl)cc2)n2c1CCCCC2	2.9%	-1.4	-27.6	1.2	4.3	4.8
O=C(NCC1CCCO1)c1ccc(NC(=O)c2cc(F)c(F)cc2Cl)cc1 (configuration not stated)	-3.9%	-1.6	32.8*	0.9	4.2	-3.4
SMILES	GRP78 ERSR act	D1 antag	TRHR PAM	TRHR agonist	D1 agonist	D1 potentiator
O=C(NCCCNc1ccc(C(F)(F)F)cc1[N+](=O)[O-])c1cc(F)c(F)cc1Cl	-4.0%	-42.7*	-0.8	1.3	15.7	-4.7
O=C(CN1C(=O)c2ccccc2S1(=O)=O)N1CCN(c2ccccc2)CC1	3.9%	-4.0	19.1	-1.0	8.5	0.1
C(=N\n1cnnc1)/c1nc2ccccc2[nH]1	-5.2%	-34.1*	-23.3	0.5	-0.6	-12.2
O=C(COc1cccc(F)c1)Nc1ccc2[nH]c(=O)[nH]c2c1	-1.7%	16.2	7.2	0.4	3.2	-0.6
COc1cc(/C=C2\SC(=S)N(C(C(=O)O)c3ccccc3)C2=O)cc(OC)c1OC (configuration not stated)	31.6µM*	11.9	2.4	-1.1	3.0	-3.8
CCCCCn1nc(C(=O)N2CCc3ccccc32)c2ccccc2c1=O	-2.9%	-51.1*	-2.6	-0.6	1.1	-3.6
COc1ccc(/C=N/NC(=O)c2ccc3c(c2)OCO3)cc1	7.2%	-7.7	3.4	0.0	0.8	2.5
CCN(CCCNC(=O)Cn1ncc2c(=O)oc3ccccc3c21)c1cccc(C)c1	-7.7%	-36.9*	-6.4	-1.1	11.2	-7.5
CCOc1ccc(-c2c(C(=O)N/N=C/c3ccc(C)o3)nnn2-c2nonc2N)cc1	-2.2%	-8.5	9.1	0.1	-0.4	-0.8
Cc1ccc(-n2c(C)c(C)c3c(NCCN(C)C)ncnc32)cc1	-1.4%	-38.0*	-1.2	-0.4	0.1	-10.3
COc1cccc(OCc2nnc(SC)n2C)c1	4.0%	2.9	0.0	-0.3	6.2	-1.8
COc1cccc2sc(Nc3nnc(-c4cccs4)o3)nc12	-0.6%	-45.7*	5.4	1.5	2.3	-4.2
Cc1cc(Nc2ccc(F)cc2)n2c(nc3ccccc32)c1C#N	-1.7%	-0.7	2.4	4.0	17.4	1.7
Cc1ccccc1C(=O)Nc1ccc(CN2CCOCC2)cc1	-1.0%	-9.3	0.6	2.3	6.3	-5.7
Cc1ccc(NC(=O)NNC(=O)c2cc3ccccc3cc2O)cc1	-2.5%	-0.6	3.1	1.0	3.9	-2.2
COc1cc(/C=N/NC(=O)COc2cc(C)cc(C)c2)ccc1OS(=O)(=O)c1ccc(C)cc1	-1.3%	12.9	3.4	2.9	2.4	-1.6
CCCCCOc1ccccc1Cn1c(=O)oc2ccc(C)cc21	-3.4%	-47.9*	-4.9	1.3	10.4	-1.1
COc1cc2c(C=O)c3c4c(cc(OC)c(OC)c4c2cc1OC)CCN3C	-5.5%	.	.	.	.	.

Source: PubChem (National Center for Advancing Translational Sciences (NCATS))
